About 79,000 compounds went through this panel and 15% of them were active in at least one assay; those are over-represented in the sample as a whole. A number with no mark means an inactive call. The source made the active and inactive calls. No stated cut-off is given here; in the data, active means growth inhibition above about 70%; inactive means the rest.

A short description of this assay: NCI Yeast Anticancer Drug Screen. Data for the rad50 strain (AID 155).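 Further: 0% = growth of vehicle-only cultures of the same strain.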 The note with it: S. cerevisiae rad50 strain growth inhibition; at 50.0 µM; active compounds read high. In outline:
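Genetically altered yeast (DNA repair pathway); compound treatment; growth inhibition vs vehicle ctrl.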
With `CCN(CC)CCCOC(c1ccccc1)c1ccc(Cl)cc1` (stereo not given), the growth inhibition is 17.8%.
The value for `O=C(/C(=C\C(=O)c1cccs1)c1ccsc1)c1ccc(Br)cc1` was 1.2%.
With `CCCCCCOCC(=O)OC` the figure was 10.2%; with `CC(=O)NC1=C(Sc2ccc(Cl)cc2)C(=O)c2ccccc2C1=O`, 56.2%.
With `CC(=O)OCC1OC(Sc2ccc([N+](=O)[O-])cc2)C(OC(C)=O)C(OC(C)=O)C1OC(C)=O` (stereo not given) the figure was 12.3%.
As for `c1ccc(C23CCCCC2O3)cc1` (stereo not given), the growth inhibition was 0.75%.
In the case of `CCN(CC)C(=S)Nc1ccc(-c2cc3ccc(O)cc3oc2=O)cc1`, the growth inhibition was -6.95%.
With `Nc1cccc(C(=O)Nc2ccc3c(O)cc(S(=O)(=O)O)cc3c2)c1` the figure was 15.2%.
On to `O=C(CCCC(=O)Nc1cccc([N+](=O)[O-])c1)CC(=O)c1ccc([N+](=O)[O-])cc1`, for which the growth inhibition was -2.7%.
With `CSc1cc(Cl)c(C)cc1S(=O)(=O)n1cc[nH]c1=O` the figure was -2.4%; with `O=C1CN(CCN2CCCCC2)CC(=O)N2Cc3ccccc3CN12`, -10.1%; with `COC(=O)NC1(NC(=O)OC)NC(=O)c2cc(OC)c(OC)c(OC)c2N1`, 17.1%.
With `Cc1cccc(C(=O)NC(C)C)c1`, the growth inhibition is -7.75%.
The value for `Cc1ccc(S(=O)(=O)OC2CCCCCC2c2ccccc2)cc1` (stereo not given) was 7.85%.
Take `c1ccc2c(c1)CCCC(N1CCOCC1)C2` (stereo not given): the growth inhibition was 2.3%.
The value for `CCOC(=O)CSC(=O)NCCCl` was 21.1%.
With `COc1ccc(C(=O)/C(Br)=C\C(=O)O)cc1` the figure was 16.8%; with `CCc1nc(N)nc(N)c1-c1ccc(Cl)c([N+](=O)[O-])c1`, 4.35%; with `COc1ccc(C2CC(c3cc(C)ccc3O)=NC(N)=N2)cc1` (stereo not given), 19.6%.
With `CCOC(=O)Cc1csc2[n+]1C(=O)/C(=C/c1cccc(OC)c1O)S2` the figure was 45.1%.
With `COc1ccc(CCN2C(=O)C(=O)N(c3ccc([N+](=O)[O-])cc3)C2=O)cc1OC`, the growth inhibition is 22.6%.
`CC1(c2cccc[n+]2Cc2ccccc2S(=O)(=O)[O-])OCCO1`: the growth inhibition was 5.5%.
For `O=c1[nH]nc(SCc2ccccc2)c(=O)n1C(c1ccccc1)c1ccccc1`, the growth inhibition was 26.4%.
With `COc1cc(C(=O)O)ccc1OC(C)=O` the figure was 7.4%; with `O=C1C=C(c2ccccc2)C(O)(c2ccccc2)/C1=C/C=C/c1ccccc1` (stereo not given), -3.55%.
Turning to `Cc1onc(-c2c(F)cccc2Cl)c1C(=O)Nc1cc2cc([N+](=O)[O-])ccc2oc1=O`, the growth inhibition was 12.3%.
The value for `C=CCSc1nc2ccc(NCn3c(=S)sc4ccccc43)cc2s1` was 71.7% (active); that for `Nc1nc(Cl)nc(Nc2ccc(-c3cc4ccc(-c5ncc[nH]5)cc4[nH]3)cc2)n1` was 15.5%.
The value for `CC(Br)C1=CC(c2ccccc2)(c2ccccc2)c2ccccc21` (stereo not given) was 97% (active); that for `COc1cccc(NC(=S)NC(=O)c2ccccc2)c1` was 82% (active); that for `Cc1ccc(C(=O)N2CCCCC2)cc1N=NN(C)C` was 0.05%.
On to `COC(=O)CC1(C(=O)OC)OC(=O)c2ccccc2N1C` (stereo not given), for which the growth inhibition was 8.2%.
With `COc1cc(O)c(Cc2ccccc2O)c(O)c1C(=O)CCc1ccccc1` the figure was -17.4%.
With `Cc1ccccc1-c1nc2c([nH]1)c(=O)n(C)c(=O)n2C` the figure was 32.8%.
The value for `ClC(c1ccccc1)c1cccc2ccccc12` (stereo not given) was 30.6%.
With `O=S1(=O)OC(c2ccc(O)cc2)(c2ccc(O)cc2)c2ccccc21`, the growth inhibition was 31.6%.
With `CCCSS[C@H]1NC(=O)[C@H]1NC(=O)COc1ccccc1` the figure was 31.1%; with `Cc1cc(N(CCC#N)CCC#N)ccc1N=Nc1ccccc1[N+](=O)[O-]`, -44.7%; with `CC(C)(NC(=O)c1cc(Cl)c2ccccc2c1O)C(=O)O`, 4.4%.
With `CN1C(C(=O)Nc2ccccn2)=C(O)c2ccccc2S1(=O)=O` the figure was 5%.

The values above are taken from PubChem BioAssay (NCI).
